The target in assay [1] is Luciferin 4-monooxygenase (Photinus pyralis) (UniProt P08659). The assay can be described thus: CCTE_Simmons_QuantiLum_inhib_2: CCTE's Firefly Luciferase Inhibition Assay, Simmons Lab (AID 2283767).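 On AC50: potency for inhibitors that lower luciferase luminescence relative to DMSO.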 In outline:
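Recombinant firefly luciferase (5 ng/well, 200 mM potassium phosphate with 1 mg/ml BSA) was exposed to 8 concentrations from 5 nM to 87.5 uM (final, 0.5% DMSO) for 30 min at 37C in the dark. Loss of luminescence versus DMSO was read after injecting D-luciferin/ATP-analogue reagent.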

Assay [2] in a line: CEETOX_H295R_MTT_cell_viability: Viability Assessment in the CeeTox HT-H295R MTT Assay (AID 2283718; active means hit-call score of the fitted dose curve at least 0.9, where 1 is the maximum; inactive means score below 0.9;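 on AC50: curve fitted both ways so AC50 may mark viability loss or gain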). In short, it runs like this:
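MTT reduction (0.5 mg/ml, 4 h at 37 C; absorbance at 570 and 650 nm) gave viability as background-corrected percent change versus controls. H295R cells had 48 h forskolin (10 uM) prestimulation, then 48 h chemical exposure at 0.1% DMSO.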

Assay [3] in a line: STM_H9_OrnCyssISnorm_ratio: Stemina devTOX quickPredict H9 human embryonic stem cell (hESC)-based Assay for Ornithine (ORN):Cystine (CYSS) Ratio (AID 2283714). In outline: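 Steps: H9 hESCs in pluripotent state dosed 72h, medium plus compound renewed every 24h; conditioned medium from the final 24h deproteinized in 40% acetonitrile; ORN and CYSS quantified by UPLC-HRMS with C13 spike-ins; ratio relative to vehicle.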

Assay [4] is described as follows: ACEA_AR_agonist_AUC_viability: ACEA Biosciences xCELLigence Real-Time Cell Analysis on Androgen Receptor Agonism for Viability (AID 2283775).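 On AC50: viability read 80 hours after compound addition.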 In short, it runs like this: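 Read-out is area under the impedance curve at 80 h post-dose in 22Rv1 cells, with DMSO as baseline and signal loss taken as reduced viability. Compounds ran in duplicate from 100 uM final.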

Assay [5] is described as follows: ACEA_AR_antagonist_AUC_viability: ACEA Biosciences xCELLigence Real-Time Cell Analysis on Androgen Receptor Antagonism for Viability (AID 2283776).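 Further: 22Rv1 human prostate cancer cells growing on impedance electrode plates; area under impedance growth curve at 80 h after dosing as viability; hits lower the growth signal relative to DMSO meaning cytotoxicity.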 In outline:
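22Rv1 prostate cells, continuous dosing up to 100 uM final (0.5% DMSO max), duplicate plates. Growth measured by impedance; AUC at 80 h, loss of signal vs DMSO.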

Assay [6] can be described thus: Tanguay_ZF_120hpf_ActivityScore_legacy: (Legacy) Oregon State University Tanguay Lab 120 Hour Post-fertilization zebrafish Assay Score for Activity (AID 2283742). In short, it runs like this:
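Embryos are staged, enzymatically dechorionated at 4 hpf, placed individually at 6 hpf, then held in test chemical (0.64% DMSO) at 28C until 120 hpf. Mortality and malformations are scored by brightfield, with non-mortality endpoints skipped for dead embryos.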

Records with an inconclusive call do not appear. The source made the active and inactive calls. How the source made its calls, unless noted: active means hit-call score of the fitted dose curve at least 0.9, where 1 is the maximum; inconclusive means response in the unintended direction; inactive means score below 0.9.

Sequence of Luciferin 4-monooxygenase (Photinus pyralis) (P08659 whole entry, looked up): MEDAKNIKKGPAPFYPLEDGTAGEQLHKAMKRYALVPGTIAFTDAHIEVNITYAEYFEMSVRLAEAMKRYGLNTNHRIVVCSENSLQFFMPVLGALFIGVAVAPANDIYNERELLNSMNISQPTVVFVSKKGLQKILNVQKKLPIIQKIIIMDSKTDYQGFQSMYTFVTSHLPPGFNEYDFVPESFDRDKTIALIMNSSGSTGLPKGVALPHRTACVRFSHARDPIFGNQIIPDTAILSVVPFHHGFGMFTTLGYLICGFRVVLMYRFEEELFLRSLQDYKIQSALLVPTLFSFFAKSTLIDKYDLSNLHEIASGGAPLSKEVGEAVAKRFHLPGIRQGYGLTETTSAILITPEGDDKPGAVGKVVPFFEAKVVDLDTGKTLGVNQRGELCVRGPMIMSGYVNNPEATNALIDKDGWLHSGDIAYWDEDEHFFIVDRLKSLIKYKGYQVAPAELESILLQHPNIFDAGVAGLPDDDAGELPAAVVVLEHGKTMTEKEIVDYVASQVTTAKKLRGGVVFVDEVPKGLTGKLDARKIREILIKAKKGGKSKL

For `c1ccc2c(c1)c1cccc3ccc4cccc2c4c31`, the outcome in assay [1] was inactive.

Turning to `C=CCOc1nc(OCC=C)nc(OCC=C)n1`, the outcome in assay [2] was inactive.

For `Cc1cccc(C)c1C`, in assay [2], the call was inactive.

Take `CCN(CC)CCOC(=O)c1ccc(N)cc1`: the outcome in assay [3] and in assay [5] was inactive. Further, in assay [4], the AC50 is 20.5 µM (active).

As for `CC(C)=CCCC(C)=CCCC(C)=CCO`, the AC50 in assay [2] was 54.2 µM (active). Further, the result in assay [1] was inactive.

`Cc1ccc2n[nH]nc2c1`: the call in assay [2] was inactive.

As to `COc1cc2ncnc(Nc3cccc(Cl)c3)c2cc1OC`, the call in assay [2] was inactive.

Take `CSc1nc(NC2CC2)nc(NC(C)(C)C)n1`: the outcome in assay [2], in assay [1], in assay [4] and in assay [5] was inactive.

As to `COc1cc(C(C)(C)C)c(O)c(C(C)(C)C)c1`, the outcome in assay [1], in assay [4] and in assay [5] was inactive.

Turning to `Cc1ccc(O)c(C(C)(C)C)c1`, the compound was called inactive in assay [1], in assay [4] and in assay [5].

Turning to `CC1(C)[C@H](C(=O)OCc2cccc(Oc3ccccc3)c2)[C@@H]1C=C(Cl)Cl`, the compound was classed as inactive in assay [2].

As to `c1ccc(CCCc2ccccn2)cc1`, the compound was called inactive in assay [2] and in assay [4].

Regarding `CC1CC(OC(=O)c2ccccc2O)CC(C)(C)C1` (stereo unspecified), the compound was classed as inactive in assay [2] and in assay [5].

Regarding `O=Nc1ccc(Nc2ccccc2)cc1`, the AC50 in assay [1] is 53.8 µM (active). Besides, the call in assay [4] and in assay [5] was inactive.

For `CC1COc2ccccc2N1C(=O)C(Cl)Cl` (stereo unspecified), the AC50 in assay [2] was 4.9 µM (active); in assay [4], 2.33 µM (active); in assay [5], 4.63 µM (active).

As for `CCCCCCCCCCCCCCCC(=O)OC[C@H](O)[C@H]1OC(=O)C(O)=C1O`, the call in assay [1], in assay [4] and in assay [5] was inactive.

As for `Nc1ccc(F)c([N+](=O)[O-])c1`, in assay [2], the result was inactive.

In the case of `O=C(O)c1ccc([N+](=O)[O-])cc1`, the compound was classed as inactive in assay [2], in assay [6] and in assay [4].

As to `C=CC(C)(C)O`, the call in assay [2] was inactive.

Consider `NC(=O)Nc1ccc(Cl)cc1`, for which the call in assay [2] and in assay [4] was inactive.

By AC50 is commonly meant the concentration at which the activity in the assay is half-maximal.

The record behind these values is PubChem BioAssay (EPA / NIEHS).
